Consider 17 compounds from ChEMBL document CHEMBL1961873, “Compounds: GSK PKIS; Assays: Nanosyn kinase panel” (2012).

In assay [1] the target is RAC-alpha serine/threonine-protein kinase (Homo sapiens) (UniProt P31749). The following applies: at 0.1 µM.
The target is the same in assay [2]. The following applies: at 1 µM.
Assay [3] deals with RAC-beta serine/threonine-protein kinase (Homo sapiens) (UniProt P31751). Particulars: at 0.1 µM.
The target is the same in assay [4]. The following applies: at 1 µM.
In assay [5] the target is RAC-gamma serine/threonine-protein kinase (Homo sapiens) (UniProt Q9Y243). Particulars: at 0.1 µM.
For assay [6] the target is unchanged. Particulars: at 1 µM.
Assay [7] has as its target G protein-coupled receptor kinase 6 (Homo sapiens) (UniProt P43250). Particulars: at 0.1 µM.
The target is the same in assay [8]. The following applies: at 1 µM.
Assay [9] addresses T1, Rhodopsin kinase GRK7 (Homo sapiens) (UniProt Q8WTQ7).
T1 sequence (whole entry): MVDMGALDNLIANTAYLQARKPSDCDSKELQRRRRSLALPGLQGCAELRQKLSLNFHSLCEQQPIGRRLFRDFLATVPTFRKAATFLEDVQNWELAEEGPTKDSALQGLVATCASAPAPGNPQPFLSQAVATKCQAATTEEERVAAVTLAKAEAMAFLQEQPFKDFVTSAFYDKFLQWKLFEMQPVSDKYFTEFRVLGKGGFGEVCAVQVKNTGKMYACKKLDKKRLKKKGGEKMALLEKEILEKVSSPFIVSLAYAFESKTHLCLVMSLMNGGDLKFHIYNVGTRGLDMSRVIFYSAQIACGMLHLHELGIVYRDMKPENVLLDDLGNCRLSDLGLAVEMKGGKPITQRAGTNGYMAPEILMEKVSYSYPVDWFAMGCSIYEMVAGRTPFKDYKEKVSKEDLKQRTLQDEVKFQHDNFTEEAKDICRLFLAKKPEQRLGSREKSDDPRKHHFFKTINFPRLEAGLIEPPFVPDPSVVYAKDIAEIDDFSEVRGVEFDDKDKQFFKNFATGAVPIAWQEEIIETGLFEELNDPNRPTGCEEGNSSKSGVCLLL
Particulars: at 0.1 µM.

Assay [10] has as its target T1, Rhodopsin kinase GRK7 (Homo sapiens). Particulars: at 1 µM.

RAC-alpha serine/threonine-protein kinase (Homo sapiens), sequence (P31749 whole entry): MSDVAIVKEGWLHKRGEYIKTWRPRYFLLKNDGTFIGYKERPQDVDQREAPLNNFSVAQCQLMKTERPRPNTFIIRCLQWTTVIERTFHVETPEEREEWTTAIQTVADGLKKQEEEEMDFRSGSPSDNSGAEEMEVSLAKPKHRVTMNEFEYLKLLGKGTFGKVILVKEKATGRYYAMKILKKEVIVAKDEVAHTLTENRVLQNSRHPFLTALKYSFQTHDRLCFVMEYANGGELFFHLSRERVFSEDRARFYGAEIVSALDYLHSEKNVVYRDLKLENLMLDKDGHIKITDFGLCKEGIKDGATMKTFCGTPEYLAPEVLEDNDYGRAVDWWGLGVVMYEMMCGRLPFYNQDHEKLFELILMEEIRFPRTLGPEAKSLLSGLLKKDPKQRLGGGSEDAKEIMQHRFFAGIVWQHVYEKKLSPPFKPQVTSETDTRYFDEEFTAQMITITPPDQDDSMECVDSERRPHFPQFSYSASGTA
RAC-beta serine/threonine-protein kinase (Homo sapiens), sequence (P31751 whole entry): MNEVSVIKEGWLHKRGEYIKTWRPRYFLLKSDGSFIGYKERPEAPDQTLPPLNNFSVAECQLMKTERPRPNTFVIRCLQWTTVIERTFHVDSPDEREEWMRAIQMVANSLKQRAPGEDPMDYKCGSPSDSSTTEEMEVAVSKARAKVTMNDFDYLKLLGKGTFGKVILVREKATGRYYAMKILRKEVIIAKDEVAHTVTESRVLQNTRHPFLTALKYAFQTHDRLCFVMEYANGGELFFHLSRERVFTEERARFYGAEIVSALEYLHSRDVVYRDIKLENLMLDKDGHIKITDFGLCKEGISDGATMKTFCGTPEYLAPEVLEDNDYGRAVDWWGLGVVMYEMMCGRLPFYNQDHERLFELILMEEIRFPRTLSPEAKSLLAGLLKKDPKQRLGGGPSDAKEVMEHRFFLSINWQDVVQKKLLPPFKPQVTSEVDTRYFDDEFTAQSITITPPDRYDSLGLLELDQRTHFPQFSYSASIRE
G protein-coupled receptor kinase 6 (Homo sapiens), sequence (P43250 whole entry, looked up): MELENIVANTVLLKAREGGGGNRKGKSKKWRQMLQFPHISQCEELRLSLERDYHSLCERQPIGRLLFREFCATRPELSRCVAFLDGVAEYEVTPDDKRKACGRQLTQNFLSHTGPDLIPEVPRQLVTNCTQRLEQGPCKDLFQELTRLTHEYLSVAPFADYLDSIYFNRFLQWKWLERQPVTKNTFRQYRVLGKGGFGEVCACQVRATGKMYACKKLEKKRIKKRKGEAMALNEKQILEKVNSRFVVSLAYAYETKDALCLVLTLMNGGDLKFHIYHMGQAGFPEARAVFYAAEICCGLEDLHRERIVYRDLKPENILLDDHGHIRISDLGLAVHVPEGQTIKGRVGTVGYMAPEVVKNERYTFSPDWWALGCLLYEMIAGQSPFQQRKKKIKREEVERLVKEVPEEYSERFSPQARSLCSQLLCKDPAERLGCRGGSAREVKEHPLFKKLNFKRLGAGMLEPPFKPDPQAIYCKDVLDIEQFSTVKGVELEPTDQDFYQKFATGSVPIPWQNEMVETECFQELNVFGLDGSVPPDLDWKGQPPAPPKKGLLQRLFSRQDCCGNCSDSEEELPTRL
RAC-gamma serine/threonine-protein kinase (Homo sapiens), sequence (Q9Y243 whole entry): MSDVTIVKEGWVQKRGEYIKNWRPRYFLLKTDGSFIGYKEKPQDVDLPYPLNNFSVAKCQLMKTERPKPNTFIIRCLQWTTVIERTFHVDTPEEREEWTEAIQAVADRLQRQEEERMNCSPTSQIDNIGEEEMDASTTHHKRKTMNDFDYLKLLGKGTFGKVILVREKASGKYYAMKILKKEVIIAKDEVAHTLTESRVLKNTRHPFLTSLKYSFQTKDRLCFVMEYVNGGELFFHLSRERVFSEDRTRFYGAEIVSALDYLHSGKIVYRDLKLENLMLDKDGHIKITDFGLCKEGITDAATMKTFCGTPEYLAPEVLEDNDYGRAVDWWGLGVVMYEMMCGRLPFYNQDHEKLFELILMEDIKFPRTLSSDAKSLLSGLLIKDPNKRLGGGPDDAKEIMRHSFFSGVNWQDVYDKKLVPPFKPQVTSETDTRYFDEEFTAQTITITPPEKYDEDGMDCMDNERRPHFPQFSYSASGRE

In general, inhibition refers to the drop in the measured response relative to a control, in per cent. As for `COc1cc2ncn(-c3cc(OCc4ccccc4C(F)(F)F)c(C(=O)N(C)C)s3)c2cc1OC`, the inhibition in assay [1] is -0.4%; in assay [2] it was -0.11%; in assay [3] it was -0.31%; in assay [4] it was 0.45%; in assay [5], 0.89%; in assay [6], 1.26%. The inhibition was -0.42% in assay [7], 0.69% in [8], -2.57% in [9] and 3.66% in assay [10].
Take `CCN(CC)S(=O)(=O)c1ccc(OC)c(Nc2ncc(-c3ccccc3)o2)c1`: the inhibition is 0.87% in assay [1]; -0.4% in assay [2]; 0.37% in [3]; 0.18% in assay [4]; 2.3% in assay [5]; -1.03% in [6]. For the same compound, the inhibition was 1.87% in assay [7], -0.46% in assay [8], 3.17% in [9] and -3.96% in [10].
On to `COc1ccc2c(-c3ccnc(Nc4cccc(OC(F)(F)F)c4)n3)cnn2n1`, for which the inhibition was found to be 0.95% in assay [1]; 0.97% in assay [2]; 2.41% in assay [3]; 1.51% in assay [4]; 1.3% in [5]; 1.57% in [6]. The inhibition in assay [7] amounted to 4.64%; in [8], 5.84%; in [9], 5.16%; in assay [10] it was 4.9%.
As to `COc1ccc(-c2nn3ncccc3c2-c2ccnc(Nc3ccc4c(c3)OCCO4)n2)cc1`, the inhibition was -0.35% in assay [1]; -0.09% in [2]; -0.91% in [3]; -0.18% in assay [4]; 0.24% in assay [5]; 2.32% in assay [6]. Moreover, the inhibition in [7] was -1.91%; in assay [8], -1.49%; in [9], 4.16%; in assay [10], 2.81%.
As for `CNC(=O)c1cc(-c2ccc(F)cc2)cc(-c2ccc(S(=O)(=O)N3CCCC3)cc2)c1N`, the inhibition in [1] amounted to 0.66%; in assay [2], 0.31%; in assay [3], 1.23%; in [4] it was 1.37%; in assay [5] it was 0.7%; in assay [6], 3.34%. Moreover, the inhibition in assay [7] turned out to be 1.55%; in assay [8], 2.77%; in [9], 9.52%; in [10] it was 2.15%.
With `Cc1cccc(Nc2ncc(-c3ccccc3)o2)c1`, the inhibition in assay [1] stood at 2.47%; in assay [2], 3.09%; in [3], 2.46%; in assay [4] it was 2.97%; in [5], 2.2%; in assay [6], 5.22%. The inhibition was found to be 5.33% in assay [7], 4.72% in [8], 4.29% in assay [9] and 3.7% in [10].
For `COc1ccc2[nH]c3c4[nH]c5ccc(OC)cc5c4c4c(c3c2c1)C(=O)NC4=O`, the inhibition in [1] stood at 0.56%; in assay [2], 4.28%; in assay [3] it was 1.45%; in assay [4], 2.54%; in assay [5], 1.39%; in assay [6] it was 2.7%. In addition, the inhibition came out at 20.2% in assay [7], 41.2% in assay [8], 22.7% in [9] and 26.6% in assay [10].
On to `CCn1c(-c2nonc2N)nc2ccccc21`, for which the inhibition came to 1.46% in assay [1]; 2.48% in [2]; 0.69% in assay [3]; 2.24% in assay [4]; 0.81% in assay [5]; 3.67% in assay [6]. The inhibition in assay [7] was 1.21%; in assay [8], -3.25%; in assay [9], 1.89%; in [10], -9.67%.
On to `CC1=C(C(=O)Nc2cc(Cl)c3[nH]ncc3c2)C(c2ccc(C(F)(F)F)cc2)CC(=O)N1` (stereo not given), for which the inhibition in [1] amounted to 0.52%; in [2], 5.71%; in assay [3], 1.33%; in [4], 3.66%; in assay [5], 2.98%; in [6], 22.1%. Besides, the inhibition in assay [7] amounted to 4.52%; in assay [8] it was 13.4%; in assay [9], 3.32%; in [10], 16.4%.
As to `COc1cccc(-n2ncc3c(N/N=C/c4ccc(F)cc4)ncnc32)c1`, the inhibition in [1] came out at 0.98%; in assay [2], 0.49%; in assay [3], 2%; in assay [4], 1.56%; in assay [5] it was 1.42%; in assay [6], 0.92%. In addition, the inhibition turned out to be 5.53% in assay [7], 7.7% in assay [8], 3.44% in assay [9] and 19.5% in assay [10].
`CC(=O)NCc1cccc(C#Cc2cncnc2Nc2ccc(OCc3cccc(F)c3)c(Cl)c2)c1`: the inhibition in assay [1] is -0.84%; in assay [2] it was -1.16%; in assay [3] it was -0.39%; in assay [4], 0.71%; in assay [5], 0.73%; in assay [6], 0.47%. Further, the inhibition is 1.84% in assay [7], 3.06% in assay [8], -1.42% in [9] and 7.96% in assay [10].
`CCn1cc(-c2ccnc3[nH]ccc23)c(-c2cccc(NC(=O)Nc3ccc(OCc4ccccc4)cc3)c2)n1`: the inhibition in assay [1] was 1.5%; in [2], 1.68%; in assay [3], 1.8%; in [4] it was 3.99%; in assay [5] it was 0.23%; in [6], 2.59%. For the same compound, the inhibition in assay [7] was -2.36%; in assay [8], 0.99%; in [9], 3.4%; in assay [10], -2.29%.
With `CCn1c(-c2nonc2N)nc2c(C#CC(C)(C)O)nc(OC[C@H](N)c3ccccc3)cc21`, the inhibition in assay [1] was 64.2%; in assay [2], 90.4%; in assay [3], 75.3%; in [4], 92%; in assay [5], 66.8%; in assay [6], 91.7%. Moreover, the inhibition in [7] worked out at 2.82%; in [8], 5.48%; in [9] it was 2.77%; in [10], 15%.
`NS(=O)(=O)c1ccc(N/N=C2\C(=O)Nc3ccc4ncccc4c32)cc1`: the inhibition was determined as 0.85% in [1]; 0.69% in assay [2]; 1.6% in assay [3]; 2.48% in assay [4]; 1.36% in [5]; 2.03% in assay [6]. For the same compound, the inhibition in assay [7] is -2.97%; in assay [8], 15.8%; in [9], 4.91%; in assay [10], 19%.
Regarding `CS(=O)(=O)CCNCc1ccc(-c2ccc3ncnc(Nc4ccc(OCc5ccccc5)c(C(F)(F)F)c4)c3c2)o1`, the inhibition in assay [1] came out at 1.54%; in assay [2], 1.3%; in [3], 1.35%; in [4] it was 2.2%; in assay [5], 0.3%; in assay [6] it was 3.04%. For the same compound, the inhibition in [7] is -0.85%; in assay [8], 1.09%; in assay [9], 10.8%; in assay [10], 3.42%.
For `Nc1ncc(-c2cccc(S(N)(=O)=O)c2)c2scc(-c3ccc(F)c(Cl)c3)c12`, the inhibition in assay [1] was 0.6%; in assay [2], 1.09%; in assay [3] it was 0.29%; in assay [4], 2.33%; in assay [5] it was -0.27%; in assay [6], 5.34%. The inhibition in [7] is 0.4%; in assay [8] it was -0.33%; in [9], 6.15%; in [10], 6.1%.
Take `COc1cc(/C=N/Nc2ncnc3[nH]ncc23)ccc1O`: the inhibition was determined as 0.87% in assay [1]; 0.81% in assay [2]; 1.01% in [3]; 0.76% in assay [4]; 1.65% in assay [5]; 0.92% in [6]. Further, the inhibition was determined as 4.89% in [7], 5.42% in assay [8], 2.24% in assay [9] and 5.07% in [10].
